LDHA inh = blocks human lactate dehydrogenase A. activity change, % (values are at about 110 or 230 µM). purified LDHA, NADH/diaphorase-resazurin fluorescence; active compounds read low. P00338. AID 1347041. 0.15% of 480,000 active; in the data active = activity change below about -30%; inconclusive = mostly about -25% to -30%;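 note: plate controls were DMSO wells for no effect and wells without enzyme for full effect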
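Human LDH5 (2 nM) was incubated with 0.06 mM NADH and 0.2 mM pyruvate for 5 min at room temperature in Tris pH 7.4. Remaining NADH was coupled through diaphorase/resazurin, and resorufin fluorescence was read at 0 and 20 min.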
VP16 counter = inhibits Gal4-VP16 luciferase reporter, ROR gamma counter-screen; AID 2546; Potency, µM (series often up to 53.6 µM), for the others: top-dose activity, negative = inhibition, usual class: inhibitors; 3.5% of 310,000 active; Drosophila S2 Gal4-VP16 UAS-luciferase, luminescence, 20 h;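 note: Gal4-VP16 expression switched on by copper sulfate through the metallothionein promoter; potency is the fitted concentration of half-maximal effect; nearly all actives have a fitted effect of over 50% in size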
DT40 TDP1 CPT = DT40-hTDP1 cell growth loss with CPT. chicken DT40 Tdp1-/-;hTDP1 cells + 20 nM CPT, ATP luminescence, 48 h. Potency, µM (top dose mostly 46.2 µM), without a hit: at the highest dose activity change, negative = growth inhibition, most hits filed as inhibitors. 12% of 420,000 active. AID 686979; note: potency is the fitted concentration of half-maximal effect; nearly all actives have a fitted effect of over 55% in size
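Chicken DT40 Tdp1-/- cells complemented with human TDP1, 400 cells/well, exposed to compounds plus 20 nM camptothecin for at least 48 h at 37 C; viability read as ATP content by CellTiter-Glo luminescence.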
DT40 TDP1 no CPT = qHTS for Inhibitors of human tyrosyl-DNA phosphodiesterase 1 (TDP1): qHTS in cells in absence of CPT; DT40 Tdp1-/- hTDP1 cells, no CPT, ATP luminescence, 48 h; Potency, µM (highest dose often 46.2 µM), for the others: top-dose activity change, negative = growth inhibition, most hits filed as inhibitors; 15% of 420,000 active; note: potency is the fitted concentration of half-maximal effect; nearly all actives have a fitted effect of over 55% in size
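Compound effects on proliferation are scored in DT40 Tdp1-/-;hTDP1 cells in the absence of CPT. ATP levels (CellTiter-Glo luminescence) are recorded after a ≥48 hr, 37 °C incubation.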
RORg inh = ROR gamma (mouse) transcription inhibition. Potency, µM (highest dose often 53.6 µM), inactives show at the highest dose activity change, negative = inhibition, usual class: inhibitors. Drosophila S2 Gal4-RORgamma UAS-luciferase reporter, 20 h. 5.4% of 310,000 active; note: potency is the fitted concentration of half-maximal effect; nearly all actives have a fitted effect of over 60% in size
Target sequence (P51450 whole entry, looked up, the tested form may be a part): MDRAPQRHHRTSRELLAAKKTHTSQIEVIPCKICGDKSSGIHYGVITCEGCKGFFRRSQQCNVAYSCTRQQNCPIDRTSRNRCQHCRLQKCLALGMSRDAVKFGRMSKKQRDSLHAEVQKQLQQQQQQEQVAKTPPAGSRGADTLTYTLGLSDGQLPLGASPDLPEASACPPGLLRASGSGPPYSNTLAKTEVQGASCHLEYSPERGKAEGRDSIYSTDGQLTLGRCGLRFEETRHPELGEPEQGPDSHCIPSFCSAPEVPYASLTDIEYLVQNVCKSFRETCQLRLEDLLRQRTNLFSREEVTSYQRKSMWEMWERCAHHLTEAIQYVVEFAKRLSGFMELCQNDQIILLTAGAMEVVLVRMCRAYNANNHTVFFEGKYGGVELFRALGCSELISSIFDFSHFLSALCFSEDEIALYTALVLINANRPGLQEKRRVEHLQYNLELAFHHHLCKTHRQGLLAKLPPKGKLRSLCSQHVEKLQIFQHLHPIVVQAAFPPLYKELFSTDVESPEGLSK
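Luciferase reporter read in Schneider cells carrying Gal4-RORγ (mouse) and UAS-Photinus luciferase; cells given compound 1 h before 700 uM copper sulfate induction, then incubated 20 h at ambient temperature.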
IL1B secr inh = blocks inflammasome-driven IL-1 beta release; 4.7% of 360,000 active; activity change, % at 57.5 µM; AID 743279; THP-1 LPS/ATP IL-1B secretion, AlphaLISA, 16 h; active compounds read low; in the data active = activity change below about -50%; inconclusive = mostly about -30% to -49%
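THP-1 cells pretreated 1 hr with compounds (up to 57.5 uM final), then stimulated with LPS (250 ng/mL final) plus ATP (1.25 mM final); secreted IL-1B measured by AlphaLISA after 16 hr, decreased signal indicating inhibition.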
Numbers without * were called inactive; ? = inconclusive; . = not tested or not shown; [ ] = remark or other dose. Hits are enriched below; roughly 18% of the tested compounds scored in any of these assays. Unless noted, calls come from the whole dose curve; as a rule, active = well fitted curve in the direction sought with a large enough effect; inconclusive = small, poorly fitted or top-dose-only effect, or another doubt; inactive = no such curve, though single readings can be large; an effect the other way counts as inactive or inconclusive. Unless noted, % is set by controls: 0 for no effect and ±100 for the full control effect.

SMILES	LDHA inh	VP16 counter	DT40 TDP1 CPT	DT40 TDP1 no CPT	RORg inh	IL1B secr inh
COc1cc(NC(=O)Cn2c(NCc3ccccc3)nc3ccccc32)cc(OC)c1	15	.	.	.	.	.
S=C(Nc1ccc(Br)cc1)N(Cc1ccccc1)Cc1ccccc1	7	.	.	.	.	.
O=C(COc1ccc(Br)cc1CNC1CCCCC1)NCCc1ccccc1	1	-10%	18µM*	16µM*	-4%	-97*
COc1ccccc1OCC(=O)NNC(=O)c1cnccn1	2	-3%	?	?	11µM*	24
Nc1nc(Cl)cc(NCCc2ccc(O)cc2)n1	-4	-24%	-20%	?	?	-10
Cc1cc(Cl)ccc1OCC(=O)NCCOc1nc(N2CCOCC2)nc(N2CCOCC2)n1	-1	0%	?	21µM*	13%	14
CC(C)C[C@H]1CN([C@@H](CC(C)C)CN2CCCC2CN2C(=S)NC[C@@H]2Cc2ccccc2)C(=S)N1CC1CCCCC1 (some centres not stated)	3	.	16µM*	?	.	-7
CC(=O)O[C@@H]1[C@H](OC(=O)CC(C)C)c2c(ccc3ccc(=O)oc23)OC1(C)C	5	-10%	26µM*	?	-20%	-2
Cc1cccc(OCc2n[nH]c(=S)n2C2CCCCC2)c1	4	1.3µM*	23µM*	?	0.79µM*	21
COc1ccc(CC(=O)NCc2nn(-c3ccccc3)nc2C)cc1OC	-1	-2%	-17%	?	-6%	31
Cc1ccc(-n2nnc(-c3cccnc3)n2)cc1	-3	.	?	?	.	11
CCCn1nc2cc(C(=O)NCCc3cccs3)ccc2c1OCC	0	?	-16%	18µM*	7%	-7
Cc1cc(C)c(S(=O)(=O)N2CCN(C(=O)c3cc4ccccc4oc3=O)CC2)c(C)c1	-8	.	21µM*	?	.	-17
CCS(=O)(=O)N1CCCN(c2ccc(=O)n(-c3ccccc3)n2)CC1	0	.	.	.	.	.
Cc1ccc2c(c1)c1c(n2CC(O)CNC2CCCC2)CCCC1 (configuration not stated)	-6	-4%	?	?	1%	-90*
COc1ccc2nc(NC(=O)c3nc(S(=O)(=O)Cc4ccc(C)cc4)ncc3Cl)sc2c1	-2	.	1.6µM*	2.3µM*	.	.
S=c1[nH]nc(CCSCc2ccccc2)n1-c1ccccc1	-5	1%	?	?	2.8µM*	27
Cc1ccc2cc(C#N)c(SCc3nnc(-c4ccccc4[N+](=O)[O-])o3)nc2c1	-8	3%	?	21µM*	-4%	-8
N#C/C(=C\c1ccc(-c2cccc(C(F)(F)F)c2)o1)c1ccccc1	5	.	.	.	.	.
Cc1ccc(NC(=O)CC2Nc3cc(C)c(C)cc3NC2=O)c(C)c1 (configuration not stated)	0	.	?	?	.	.
CN(CCO)C(C(=O)Nc1ccc(F)cc1)c1ccccc1 (configuration not stated)	12	.	.	.	.	.
COc1cc(SC)ccc1C(=O)Nc1nc2ccccc2[nH]1	-3	0.32µM*	3.7µM*	2.1µM*	0.1µM*	47
Cn1nc(-c2ccccc2)c2cc(C(=O)O)sc21	1	-11%	-18%	-14%	16%	-14
CCc1cc2c(=O)n(Cc3ccco3)c(SCc3c(C)noc3C)nc2s1	0	-61%	5.8µM*	2.9µM*	?	-5
CCc1nnc(NC(=O)CSc2ncnc3scc(-c4ccc(C)cc4)c23)s1	-5	-1%	?	?	0%	8
SMILES	LDHA inh	VP16 counter	DT40 TDP1 CPT	DT40 TDP1 no CPT	RORg inh	IL1B secr inh
O=C(O)CCCc1ccccn1	-6	.	.	.	.	.
O=C(c1ccccc1)c1ccccc1N1C(=O)C=CC1=O	-7	7.1µM*	0.73µM*	1.6µM*	5µM*	-98*
CC(O)c1cccc(NC(=O)CC(c2ccccc2)c2ccccc2)c1 (configuration not stated)	1	-5%	9.2µM*	9.2µM*	17%	-6
O=C(CCCN1C(=O)/C(=C\c2ccco2)SC1=S)Nc1ccc(O)cc1C(=O)O	22	14µM*	?	?	11µM*	5
Cc1cc(C)nc(-n2nc(C)c3c(=O)[nH]c(C(F)(F)F)nc32)n1	-1	6%	-10%	?	-4%	-17
O=C(O)c1ccccc1-c1nc2cc(Cl)ccc2c(=O)n1O	7	2%	14%	-6%	8%	4
Cc1coc2cc3oc(=O)c(CCC(=O)NCCCN4CCOCC4)c(C)c3cc12	-3	-1%	?	?	-12%	1
O=C(N/N=C/c1cc2c3c(c1O)CCCN3CCC2)c1ccccc1O	16	20µM*	3.7µM*	4.6µM*	?	221
CS(=O)(=O)c1ccc2nc(NC(=O)Nc3cccc(Cl)c3)sc2c1	-4	?	16µM*	23µM*	?	-81*
FC(F)(F)c1cccc(NC(=S)NCc2ccccn2)c1	-6	7.1µM*	-13%	-9%	3.5µM*	-3
COC(=O)c1cccc(NC(=O)c2ccc3c(c2)C(=O)N(Cc2cccnc2)C3=O)c1	-1	-5%	-1%	-2%	18%	20
COC(=O)c1ccccc1NC(=O)CSc1nc(-c2ccco2)cc(C(F)(F)F)n1	5	-16%	4.1µM*	4.6µM*	?	43
Cc1ccc(NC(=O)COC(=O)C2COc3ccccc3O2)cc1 (configuration not stated)	4	.	-2%	21%	.	40
O=C(NC(=S)N1CCN(Cc2ccccc2)CC1)c1ccco1	3	3.5µM*	-17%	-16%	0.89µM*	27
COc1ccc(C(=O)Nc2ccncc2)cc1[N+](=O)[O-]	0	-25%	-29%	-20%	25%	-79*
COc1ccc(OC)c(CCNC(=O)C(CCS(C)(=O)=O)N2Cc3ccccc3C2=O)c1 (configuration not stated)	-5	.	.	.	.	.
CN(Cc1ccccc1F)c1nc(-c2cccs2)nc2ccccc12	-7	-2%	?	?	16%	-12
Cc1cccc(CC(=O)NCC(=O)NCc2cc(=O)n(C)c(=O)n2C)c1	-19	-2%	12µM*	?	-4%	1
O=C1c2ccccc2S(=O)(=O)N1Cc1nc(-c2cc(Cl)ccc2Cl)cs1	1	.	.	.	.	.
